PubChem BioAssay (NCI)
Compounds without any hit were thinned out: in the full panel of roughly 79,000, 15% have a hit. Unmarked numbers belong to inactive results. Calls of active or inactive are those of the source. Cut-off read from the data, not from the text of the source: active = growth inhibition above about 70%; inactive = the rest.

Experiment: NCI Yeast Anticancer Drug Screen. Data for the rad50 strain (AID 155);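 note: 0% = growth of vehicle-only cultures of the same strain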
Details: S. cerevisiae rad50 strain growth inhibition; at 50.0 µM; hits give high values
Procedure, shortened: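 Inhibition values express reduced yeast growth in compound-treated cultures relative to vehicle-treated controls.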

Row | SMILES | growth inhibition
1 | CCCNC(=O)OCc1ccc(NCCN(CC)CC)c2c(=O)c3ccccc3sc12 | 69%
2 | COc1cc(C(c2cc3c(cc2O)OCO3)N2CCCCC2)cc(OC)c1OC (stereo not given) | 25%
3 | Cc1cc2c(cc1Cl)Sc1nnc(C)n1S2(=O)=O | 74.8% (active)
4 | O=C(Oc1cccc2cccnc12)c1ccccc1 | 96.4% (active)
5 | CCCCCCN(CCCCCC)CCC(=O)c1ccc2cc(Br)c3ccccc3c2c1 | 98.6% (active)
6 | Cc1c2cc(Cl)ccc2cc2c1ccc1ccccc12 | 96.7% (active)
7 | O=C1OC(CCCl)(c2ccccc2)CC1CN1CCOCC1 (stereo not given) | 70% (active)
8 | CCOC(=N)CCCSSc1ccc(N=[N+]=[N-])cc1 | 98.7% (active)
9 | Cc1[nH]c2ccccc2c1/C=C1\C(=O)C2CCC1C2 (stereo not given) | 95.4% (active)
10 | O=C(O)c1ccc2c3c(ncnc13)-c1ccccc1C2=O | 62%
11 | CCNCCNc1cc(O)c2c(c1O)C(=O)c1ccccc1C2=O | 87.2% (active)
12 | Nc1nc(N)c2nc(CNc3ccc(C(=O)NC(CCC(=O)O)C(=O)O)cc3)cnc2n1 (stereo not given) | 64.8%
13 | COc1ccccc1OC(=O)Oc1ccccc1OC | 36.6%
14 | NNC(=O)c1c(SCc2ccccc2)nc2c3ccccc3ccn12 | 51.5%
15 | N#CC1Oc2ccccc2N1C(=O)c1ccccc1 (stereo not given) | 33%
16 | O=C1C2=Cc3ccccc3CCN2c2ccccc21 | 88.3% (active)
17 | Cc1cc([N+](=O)[O-])cc(Cl)c1O | 79.1% (active)
18 | Cc1c(Cl)cccc1N=NC(=O)NNc1cccc(Cl)c1C | 85.4% (active)
19 | CCC[CH2][Sn]1([CH2]CCC)[O]C(=O)CN=Cc2c(ccc3ccccc23)[O]1 | 91.2% (active)
20 | Oc1ccc(/C=N/NC(=S)Nc2ccccc2)nc1 | 82.8% (active)

Row | SMILES | growth inhibition
21 | CN(C)COC(=S)SCN(C)C | 51.4%
22 | Cc1cc2cc3c(c(C(=O)O)c2o1)C(=O)c1ccc2ccccc2c1C3 | 98.2% (active)
23 | O=C1CC(=S)NC(=S)N1 | 12.8%
24 | O=[N+]([O-])c1cc(I)c(O)c(/C=N/NS(=O)(=O)c2ccc(Cl)cc2)c1 | 88.5% (active)
25 | CCC1CCC(CC)C1=O (stereo not given) | 94.2% (active)
26 | Cc1cc(O)c2c(c1)C(=O)c1c(c(O)cc(O)c1-c1c(O)cc(O)c3c1C(=O)c1cc(C)cc(O)c1C3=O)C2=O | 64.8%
27 | CCC(=O)Sc1ccccc1C(=O)Nc1ccc(Cl)cc1 | 88.5% (active)
28 | COc1cccc(CC2N(S(=O)(=O)c3ccc(C)cc3)CCC23C(=O)Nc2ccccc23)c1OC (stereo not given) | 91.8% (active)
29 | Cc1occc1C(=S)Nc1ccc(Cl)c(C(=O)OCC(C)C)c1 | 61.3%
30 | CCOC(=O)c1ccc([N+](=O)[O-])o1 | 94.4% (active)
31 | Nc1ccc(S(=O)(=O)O)c2cccc(S(=O)(=O)O)c12 | 3.45%
32 | Cn1c2ccccc2c2nnc(N/N=C/c3ccccn3)nc21 | 94.4% (active)
33 | C#CC(NCCC(C)CC(C)(C)C)C(C)C (stereo not given) | 83.3% (active)
34 | C/C(=N/Nc1ccccc1)C(=O)O | 97.8% (active)
35 | CCCCCCCCCCCCCCOC(=O)C(N)Cc1ccc(O)cc1 (stereo not given) | 98.6% (active)
36 | O=C(Nc1ccc(S(=O)(=O)NC2CCCCC2)cc1)OCc1ccccc1 | 57%
37 | NC1CCCCC1N.O=S(=O)([O-])CCCN1CCN(CCO)CC1.O=S(=O)([O-])CCCN1CCN(CCO)CC1.[Pt+4] | -8.45%
38 | CCCCCCCNc1ccc2c(cc1=O)C(NC(C)=O)CCc1cc(OC)c(OC)c(OC)c1-2 (stereo not given) | 91.5% (active)
39 | Cc1ccc(NC(=O)c2cc3ccccc3c(N=Nc3cc(S(=O)(=O)O)ccc3O)c2O)c(C)c1 | 71.8% (active)
40 | O=C(O)/C(Cl)=C(\Cl)C(=O)Nc1cccc(C(F)(F)F)c1 | 99.5% (active)

Experiment: NCI Yeast Anticancer Drug Screen. Data for the mec2-1 strain (AID 157)
Details: S. cerevisiae mec2-1 strain, at 5.0 µM (retest, dose inferred, filed as 0.5), hits give high values
Procedure, shortened: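 Growth inhibition is read against vehicle-treated controls after compound exposure of the mec2-1 yeast strain, which is defective in DNA damage repair or cell cycle control.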

Row | SMILES | growth inhibition
41 | CCCNC(=O)OCc1ccc(NCCN(CC)CC)c2c(=O)c3ccccc3sc12 | -7%
42 | COc1cc(C(c2cc3c(cc2O)OCO3)N2CCCCC2)cc(OC)c1OC (stereo not given) | 0%
43 | Cc1cc2c(cc1Cl)Sc1nnc(C)n1S2(=O)=O | 14%
44 | O=C(Oc1cccc2cccnc12)c1ccccc1 | -22%
45 | CCCCCCN(CCCCCC)CCC(=O)c1ccc2cc(Br)c3ccccc3c2c1 | 38%
46 | Cc1c2cc(Cl)ccc2cc2c1ccc1ccccc12 | -7%
47 | O=C1OC(CCCl)(c2ccccc2)CC1CN1CCOCC1 (stereo not given) | -10%
48 | CCOC(=N)CCCSSc1ccc(N=[N+]=[N-])cc1 | -15%
49 | Cc1[nH]c2ccccc2c1/C=C1\C(=O)C2CCC1C2 (stereo not given) | -4%
50 | O=C(O)c1ccc2c3c(ncnc13)-c1ccccc1C2=O | 43%
51 | CCNCCNc1cc(O)c2c(c1O)C(=O)c1ccccc1C2=O | 92% (active)
52 | Nc1nc(N)c2nc(CNc3ccc(C(=O)NC(CCC(=O)O)C(=O)O)cc3)cnc2n1 (stereo not given) | -3%
53 | COc1ccccc1OC(=O)Oc1ccccc1OC | -3%
54 | NNC(=O)c1c(SCc2ccccc2)nc2c3ccccc3ccn12 | 22%
55 | N#CC1Oc2ccccc2N1C(=O)c1ccccc1 (stereo not given) | 0%
56 | O=C1C2=Cc3ccccc3CCN2c2ccccc21 | -6%
57 | Cc1cc([N+](=O)[O-])cc(Cl)c1O | -6%
58 | Cc1c(Cl)cccc1N=NC(=O)NNc1cccc(Cl)c1C | 29%
59 | CCC[CH2][Sn]1([CH2]CCC)[O]C(=O)CN=Cc2c(ccc3ccccc23)[O]1 | 74% (active)
60 | Oc1ccc(/C=N/NC(=S)Nc2ccccc2)nc1 | 4%

Row | SMILES | growth inhibition
61 | CN(C)COC(=S)SCN(C)C | 96% (active)
62 | Cc1cc2cc3c(c(C(=O)O)c2o1)C(=O)c1ccc2ccccc2c1C3 | 24%
63 | O=C1CC(=S)NC(=S)N1 | 0%
64 | O=[N+]([O-])c1cc(I)c(O)c(/C=N/NS(=O)(=O)c2ccc(Cl)cc2)c1 | -8%
65 | CCC1CCC(CC)C1=O (stereo not given) | -2%
66 | Cc1cc(O)c2c(c1)C(=O)c1c(c(O)cc(O)c1-c1c(O)cc(O)c3c1C(=O)c1cc(C)cc(O)c1C3=O)C2=O | 29%
67 | CCC(=O)Sc1ccccc1C(=O)Nc1ccc(Cl)cc1 | 28%
68 | COc1cccc(CC2N(S(=O)(=O)c3ccc(C)cc3)CCC23C(=O)Nc2ccccc23)c1OC (stereo not given) | 2%
69 | Cc1occc1C(=S)Nc1ccc(Cl)c(C(=O)OCC(C)C)c1 | 19%
70 | CCOC(=O)c1ccc([N+](=O)[O-])o1 | 4%
71 | Nc1ccc(S(=O)(=O)O)c2cccc(S(=O)(=O)O)c12 | -2%
72 | Cn1c2ccccc2c2nnc(N/N=C/c3ccccn3)nc21 | 21%
73 | C#CC(NCCC(C)CC(C)(C)C)C(C)C (stereo not given) | 2%
74 | C/C(=N/Nc1ccccc1)C(=O)O | 6%
75 | CCCCCCCCCCCCCCOC(=O)C(N)Cc1ccc(O)cc1 (stereo not given) | 1%
76 | O=C(Nc1ccc(S(=O)(=O)NC2CCCCC2)cc1)OCc1ccccc1 | 99% (active)
77 | NC1CCCCC1N.O=S(=O)([O-])CCCN1CCN(CCO)CC1.O=S(=O)([O-])CCCN1CCN(CCO)CC1.[Pt+4] | 8%
78 | CCCCCCCNc1ccc2c(cc1=O)C(NC(C)=O)CCc1cc(OC)c(OC)c(OC)c1-2 (stereo not given) | 8%
79 | Cc1ccc(NC(=O)c2cc3ccccc3c(N=Nc3cc(S(=O)(=O)O)ccc3O)c2O)c(C)c1 | 33%
80 | O=C(O)/C(Cl)=C(\Cl)C(=O)Nc1cccc(C(F)(F)F)c1 | 56%
